Data published in PubChem BioAssay AID720513 (Broad Institute, 2013).
Hit rate of the full screen: of about 2,100 compounds, about 480 (23%) were called active. Not shown: some 5% with an inconclusive outcome. A selection follows. Measured potencies and affinities stand elsewhere. Values without a mark were called inactive.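 Rule for the calls: active = fitted curve reaches 40% activation at or below the top valid concentration, in every replicate test; inconclusive = replicate tests disagree on the call; inactive = the rest, including activity in the opposite direction.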

assay: activators raising PGC1a acetylation in cells, dose response, cell-based, cherry-picked samples, set 6 (AID 720513); conditions: U2OS PGC1a acetylation AlphaLISA, overnight, 0 = neutral, -100 = inhibitor control; series mostly up to 19.5 µM; activation (acetylation increase): at the top concentration;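 note: cells made to overexpress flag tagged PGC1a plus GCN5 acetyltransferase by viral infection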

Structure (SMILES)	activation (acetylation increase)
O=C(OCc1nc(-c2ccccc2)oc1COC(=O)c1ccco1)c1ccco1	-3.75%
Cc1cc(Cl)ccc1OCC(=O)Nc1cccc(S(=O)(=O)NC2=NCCCCC2)c1	7.74%
COc1ccc(N(CC(=O)Nc2ccccc2Cl)S(=O)(=O)c2ccc(C)cc2)cc1OC	7.4%
N#CC1=C(N)Oc2c(ccc3ccccc23)C1c1ccsc1 (stereo unspecified)	-48.4%
C[C@H]1CN([C@@H](C)CO)C(=O)c2cc(C#Cc3ccccc3)cnc2O[C@@H]1CN(C)C(=O)c1ccccc1F	-9.97%
c1cncc(CNc2ncnc3ccc(-c4ccoc4)cc23)c1	11.1%
COC(=O)c1cc(CN2C(=O)c3ccccc3C2=O)c(O)c([N+](=O)[O-])c1	36.6%
O=C(Nc1nc(-c2ccccn2)cs1)c1ccccc1-n1cnnn1	10.9%
O=C(Nc1ccccc1N1CCOCC1)C1(c2ccc(Cl)cc2)CCC1	19.7%
O=C(c1ccc(CN2CCOCC2)cc1)N1CCN(Cc2ccccc2)CC1	10.3%
C#CCN1C(=O)C(O)(CC(=O)c2ccc(OC)c(OC)c2)c2ccccc21 (stereo unspecified)	7.98%
CC(C)C#Cc1cnc2c(c1)C(=O)N([C@H](C)CO)C[C@H](C)[C@H](CN(C)C(=O)c1ccccn1)O2	3.01%
CCOc1ccc(N2CC(C(=O)Nc3ccc(S(=O)(=O)NCC4CCCO4)cc3)CC2=O)cc1 (stereo unspecified)	17.9%
COc1ccc(F)cc1CN1CCN(CC(=O)N2CCc3ccccc32)CC1	-12.8%
O=C(c1cccc(N2C(=O)C3C4C=CC(C4)C3C2=O)c1)N1CCCc2ccccc21 (stereo unspecified)	8.25%
C[C@H](CO)N1C[C@H](C)[C@@H](CN(C)C(=O)Nc2ccc(-c3cccs3)cc2)OCc2cnnn2CCCC1=O	-3.11%
CCCc1cn(CC[C@@H]2CC[C@H](NC(=O)Nc3ccc4c(c3)OCO4)[C@@H](CO)O2)nn1	-8.84%
O=c1c2cn(Cc3ccc(F)cc3)c3ccc(F)cc3c-2nn1Cc1ccc(F)cc1	3.94%
FC(F)(F)c1ccc(Cl)c(-n2c(-c3cc(-c4ccco4)[nH]n3)n[nH]c2=S)c1	-12.5%
C[C@H](CO)N1C[C@H](C)[C@H](CN(C)Cc2ccncc2)OCc2cn(nn2)CCCC1=O	25.1% [at 21 µM]
COCC(=O)N1C[C@@H](C)[C@@H](OC)CN(C)C(=O)c2ccc(NC(=O)c3cnccn3)cc2OC[C@@H]1C	-10.3%
CC(=O)n1nc2nc(C)cc(C)c2c1N	-25.1%
CCS(=O)(=O)Nc1ccc2c(c1)C(=O)N(C)C[C@@H](OC)[C@H](C)CN(Cc1ccccn1)[C@@H](C)CO2	-1.3%

Structure (SMILES)	activation (acetylation increase)
O=C(COC(=O)Cc1ccc(S(=O)(=O)N2CCOCC2)s1)NCCc1ccccc1	-11.5%
O=C(O)C1CCCN1S(=O)(=O)c1cc(Cl)ccc1Cl (stereo unspecified)	6.52%
C[C@@H]1CN([C@@H](C)CO)C(=O)CCCn2nncc2CO[C@H]1CN(C)S(=O)(=O)c1ccc(Cl)cc1	-1.78%
CCCCN(CCCC)CCNC(=O)c1ccc2nc(-c3ccccc3NC(C)=O)c(=O)[nH]c2c1	28.6%
COCCCNC(=O)c1ccc(Cn2c(=O)c3ccccc3n(Cc3ccccc3C)c2=O)cc1	39.4%
CCCOc1ccc2ccccc2c1/C=C1\SC(=O)NC1=O	-9.84%
Nc1nc(SCC(=O)Nc2ccccc2Sc2ccc(Cl)cc2)n[nH]1	19.6%
C[C@@H]1CN([C@H](C)CO)C(=O)c2cc(-c3ccccc3)cnc2O[C@H]1CN(C)C(=O)Cc1ccccn1	-7.93%
CN(C)CCNC(=O)c1cccc2c(-c3ccc(F)c(F)c3)coc12	20.9%
O=C(CSc1nnc(-c2ccco2)n1-c1ccccc1)Nc1c(Cl)cc(Cl)cc1C(=O)O	9.43%
COC(=O)/C=C/c1cnc2ccccc2c1	-0.261%
O=C(/C=C/c1cccs1)c1ccc(NC(=O)c2cccc(Br)c2)cc1	-11.5%
CCC(=O)Nc1cccc(C(=O)/C=C/c2ccccc2)c1	-64.7%
Cc1ccc2oc(Nc3nc(C)c(C)c(C)n3)nc2c1	-3.44%
CCC(=O)Nc1ccnc(-c2cccnc2)n1	22.6%
CC(c1ccccc1)N1C(=O)NC(NC(=O)c2cccnc2)(C(F)(F)F)C1=O (stereo unspecified)	7.53%
O=C(CCS(=O)(=O)c1ccc(Cl)cc1)Nc1nccs1	12.8%
OC[C@H]1[C@H](c2ccc(C#CC3CCCC3)cc2)[C@@H]2CN(CCC(F)(F)F)CCCCN12	-58%
COc1ccc(CN(C)C[C@@H]2Oc3ccc(NS(=O)(=O)c4c(C)noc4C)cc3C(=O)N([C@@H](C)CO)C[C@@H]2C)cc1	38%
C[C@H]1CCCCO[C@H](CN(C)Cc2ccncc2)[C@@H](C)CN([C@@H](C)CO)C(=O)c2cc(NS(=O)(=O)c3ccccc3)ccc2O1	-16.6%
O=C1C=CCCN1C(=O)/C=C/c1cccc(C(F)(F)F)c1	-79.7%
COc1ccc(C#Cc2ccc([C@H]3[C@@H](CO)N4CCCCN(C(=O)Nc5ccc(F)cc5)C[C@H]34)cc2)cc1	-94.6%
C[C@@H]1CN([C@@H](C)CO)C(=O)Cc2cc(NC(=O)C3CCCCC3)ccc2O[C@@H]1CN(C)Cc1ccc(Cl)c(Cl)c1	31.6%

Structure (SMILES)	activation (acetylation increase)
CC(C)CC#Cc1ccc([C@H]2[C@H](CO)N3C(=O)CN(C(=O)Nc4cc(F)ccc4F)C[C@@H]23)cc1	-34.3%
O=C(COC(=O)c1cc[n+]([O-])cc1)Nc1cccc(Cl)c1Cl	18.2%
Cc1c(Cl)cccc1Nc1ncccc1C(=O)O	-8.63%
Cc1noc(C)c1NC(=O)N(C)C[C@H]1OCCCC[C@@H](C)Oc2ccc(NC(=O)Cc3ccccc3)cc2C(=O)N([C@@H](C)CO)C[C@@H]1C	-3.05%
C[C@@H]1CN([C@H](C)CO)C(=O)c2cc(NS(=O)(=O)c3cccs3)ccc2O[C@@H]1CN(C)S(=O)(=O)c1ccc(F)cc1	2.7%
Cc1ccc(S(=O)(=O)N[C@@H]2CC[C@@H](CCNC(=O)c3ccccc3F)O[C@H]2CO)cc1	6.51%
O=C(CSc1nc2ccc(Cl)cc2[nH]1)c1ccc2c(c1)OCO2	6.16%
Cn1c(=O)c2cc(S(=O)(=O)NCCC(=O)NCc3ccccc3Cl)ccc2n(C)c1=O	4.26%
Cc1cc(OCC(=O)NNC(=O)c2cnccn2)cc(C)c1Cl	-4.82%
O=C(COc1ccc(Br)cc1)NCCNC(=O)c1cccnc1	71.5%
CCCNC(=O)c1ccc(COc2ccc(Cl)cc2)o1	0.816%
CCOc1ccc2nc(NCCCNC(=O)c3cc(OC)c(OC)c(OC)c3)c(C#N)cc2c1	-5.62%
O=C(C[C@@H]1C[C@@H]2c3cc(NC(=O)Nc4ccccc4F)ccc3O[C@@H]2[C@H](CO)O1)NCc1ccc(Oc2ccccc2)cc1	9.89%
CCc1cc2c(N3CCN(c4nnc(CC)s4)CC3)ncnc2s1	-4.99%
COc1ccc(-c2ccc(C3[C@@H]4CN(Cc5cc(OC)cc(OC)c5)C[C@H]3N4)cc2)cc1 (stereo partly specified)	-98.7%
COc1cccc(-c2ccc(C3[C@H]4CNC[C@@H]3N4Cc3ccc4c(c3)OCO4)cc2)c1 (stereo partly specified)	-12.3%
O=C(Nc1ccccc1)C1=C(c2ccccc2)S(=O)(=O)CCS1(=O)=O	-95.9%
Cn1nc(-c2ccccn2)nc2c(=O)n(C)c(=O)nc1-2	-108%
COc1cc(C(=O)N2CCN(S(=O)(=O)c3cccc(F)c3)CC2)ccc1OCC(=O)N1CCOCC1	15.1%
CN(C)c1ccc(C=C2SC(=S)NC2=O)cc1	-60.6%
CCOC(=O)/C(C#N)=C1/C(=O)N(Cc2ccccc2)c2ccccc21	36.9%
CC(=O)c1coc2c1cc(O)c1ccccc12	-14.2%
CCOCCn1c(N2CCN(c3ccccc3)CC2)nc2c1c(=O)n(C)c(=O)n2C	3.02%

Structure (SMILES)	activation (acetylation increase)
Cn1c(=O)c2c(ncn2CC(=O)O)n(C)c1=O	-6.17%
CSc1nc2c(c(=O)[nH]c(=O)n2C)n1Cc1ccccc1	-24.9%
C/C=C/Cn1c(SCc2ccc(Cl)cc2)nc2c1c(=O)[nH]c(=O)n2C	-18.2%
CCn1c(Oc2ccccc2F)nc2c1c(=O)n(C)c(=O)n2C	-23%
CCOCCCNc1nc2c(c(=O)n(C)c(=O)n2C)n1CCCc1ccccc1	41%
CC(C)CN1CCN(C(=O)COC(=O)c2ccc(S(C)(=O)=O)c([N+](=O)[O-])c2)CC1	-74.6%
CCC(=O)N[C@H]1CC[C@H](CC(=O)OC)O[C@H]1CO	-20.6%
CCCc1ccc(C(O)c2ncc(-c3cccc(F)c3)[nH]2)cc1 (stereo unspecified)	9.11%
COc1ccc(S(=O)(=O)Nc2ccc3c(c2)C(=O)N([C@H](C)CO)C[C@@H](C)[C@H](CN(C)C(=O)Nc2ccc(C(F)(F)F)cc2)OCCCC[C@@H](C)O3)cc1	-7%
O=C(OCc1nnc(-c2ccccc2)o1)C1=COCCO1	5.96%
C=CCn1c(SCc2c(C)noc2C)nc2ccccc2c1=O	-6.19%
C[C@@H]1CN([C@@H](C)CO)S(=O)(=O)c2ccc(-c3ccccc3)cc2O[C@@H]1CN(C)C(=O)c1ccccc1F	-30%
CCn1c(C(C)NC(=O)c2ccccc2C)n[nH]c1=S (stereo unspecified)	26%
COc1ccc(C#Cc2ccc([C@H]3[C@@H](CO)N4CCCCN(C(=O)Nc5ccccc5)C[C@H]34)cc2)cc1	-91% [at 21 µM]
O=C(Cn1ncc(Cl)c(Cl)c1=O)NC(=O)NC1CCCCC1	-38.6%
CO[C@@H]1CN(C)C(=O)c2cc(NC(C)=O)ccc2OC[C@H](C)N(Cc2cc(F)ccc2F)C[C@H]1C	9.55%
N#C/C(=C/c1ccc(OCc2ccc(C(=O)O)cc2)c(Br)c1)c1cccc(F)c1	24.4%
C[C@H]1CN([C@@H](C)CO)S(=O)(=O)c2ccc(Br)cc2O[C@@H]1CN(C)S(=O)(=O)c1ccccc1F	35.6%
CCN(C[C@@H]1N[C@@H](CO)[C@H]1c1ccc(-c2ccc(F)cc2)cc1)C(=O)CN(C)C	-2.97% [at 21 µM]
COc1ccccc1C#Cc1ccc([C@H]2[C@H](C#N)N(C(=O)C3CCCC3)[C@H]2CO)cc1	-92%
Clc1ccc(-c2csc(N3CCSCC3)n2)cc1	28.4%
O=S(=O)(c1ccc(Cl)cc1)c1snnc1-c1ccccc1	-91.3%
